Reference: PubChem BioAssay (EPA / NIEHS)
Calls of active or inactive are those of the source. The calls were made as follows: active = hit-call score of the fitted dose curve at least 0.9, where 1 is the maximum; inactive = score below 0.9.

Assays:
Conditions in all cases: mRNA level, 48 h; actives raise or lower the signal
[1] = read-out: matrix metalloproteinase-10 (MMP10), MMP10 (gene 4319); experiment: LTEA_HepaRG_MMP10: Life Technologies and Expression Analysis (LTEA) Assay for matrix metalloproteinase-10 (MMP10) using HepaRG (AID 2283517)
Procedure, shortened: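 Transcript levels come from Fluidigm qRT-PCR normalized to three housekeeping genes, with curves fitted bidirectionally against 0.5% DMSO. Human HepaRG cells were dosed for 48 hours at concentrations up to 100 uM.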

MYC, MYC (gene 4609) = experiment: LTEA_HepaRG_MYC: Life Technologies and Expression Analysis (LTEA) Assay for MYC using HepaRG (AID 2283518)
Procedure, shortened: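 Expression changes were scored by TaqMan qRT-PCR with ACTB, GAPDH and POLR2A normalization. Cultures in serum-free induction medium received duplicate 8-point concentration series, highest 100 uM, for 48 h; DMSO (0.5%) served as baseline.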

[2] = read-out: matrix metalloproteinase-3 (MMP3), MMP3 (gene 4314); experiment: LTEA_HepaRG_MMP3: Life Technologies and Expression Analysis (LTEA) Assay for matrix metalloproteinase-3 (MMP3) using HepaRG (AID 2283519)
Procedure, shortened: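 qRT-PCR read-out of MMP3 mRNA (normalised to three housekeeping genes) in HepaRG liver cells after 48 h chemical exposure; 8-point half-log series, top 100 uM, 0.5% DMSO vehicle. Bidirectional curve fitting against DMSO baseline.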

[3] = read-out: Paternally Expressed 10 (PEG10), PEG10 (gene 23089); experiment: LTEA_HepaRG_PEG10: Life Technologies and Expression Analysis (LTEA) Assay for Paternally Expressed 10 (PEG10) using HepaRG (AID 2283520);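 as to AC50: PEG10 transcript by qRT-PCR normalised to ACTB GAPDH and POLR2A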
Procedure, shortened: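 qRT-PCR read-out: PEG10 mRNA normalised to three housekeeping genes, fitted bidirectionally against 0.5% DMSO vehicle. HepaRG cells received test chemicals for 48 h in serum-free induction medium, 8 points, top 100 uM, half-log steps.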

[4] = read-out: Nuclear factor NF-kappa-B p105 subunit (Homo sapiens) (UniProt P19838); experiment: LTEA_HepaRG_NFKB1: Life Technologies and Expression Analysis (LTEA) Assay for Nuclear Factor Kappa B Subunit 1 (NFKB1) using HepaRG (AID 2283521);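 also: TaqMan qRT-PCR transcript normalised to ACTB GAPDH and POLR2A housekeeping genes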
Procedure, shortened: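 Differentiated human HepaRG cells in serum-free induction medium with 0.5% DMSO were exposed for 48 h to eight half-log concentrations, top 100 uM, in duplicate. NFKB1 mRNA measured by Fluidigm TaqMan qRT-PCR, normalised to ACTB, GAPDH and POLR2A; bidirectional fit versus DMSO.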

[5] = read-out: Protein phosphatase 2A (PPP2R4), PTPA (gene 5524); experiment: LTEA_HepaRG_PPP2R4: Life Technologies and Expression Analysis (LTEA) Assay for Protein phosphatase 2A (PPP2R4) using HepaRG (AID 2283522)
Procedure, shortened: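 HepaRG, 48 h exposure, 8-pt half-log series from 100 uM, 0.5% DMSO vehicle, duplicates. Readout: PPP2R4 mRNA, Fluidigm qRT-PCR, housekeeping-normalized. Bidirectional curve fit vs DMSO baseline.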

[6] = read-out: Phosphatase and tensin (PTEN), PTEN (gene 5728); experiment: LTEA_HepaRG_PTEN: Life Technologies and Expression Analysis (LTEA) Assay for Phosphatase and tensin (PTEN) using HepaRG (AID 2283523)
Procedure, shortened: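 HepaRG, 48 h exposure, 8-pt half-log series from 100 uM top, 0.5% DMSO vehicle, duplicates. Readout: Fluidigm qRT-PCR of PTEN transcript; housekeeping normalization (ACTB, GAPDH, POLR2A). Gain or loss fitted relative to DMSO baseline.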

[7] = read-out: solute carrier (SLC22A1), SLC22A1 (gene 6580); experiment: LTEA_HepaRG_SLC22A1: Life Technologies and Expression Analysis (LTEA) Assay for solute carrier (SLC22A1) using HepaRG (AID 2283524)
Procedure, shortened: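 qRT-PCR readout (TaqMan, Fluidigm arrays) of SLC22A1 transcript, normalized to three housekeeping genes; bidirectional curve fit relative to 0.5% DMSO vehicle. Differentiated human HepaRG cells, 48 h chemical exposure, top concentration 100 uM, half-log steps, eight points.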

[8] = read-out: Pyruvate Dehydrogenase Kinase 4 (PDK4), PDK4 (gene 5166); experiment: LTEA_HepaRG_PDK4: Life Technologies and Expression Analysis (LTEA) Assay for Pyruvate Dehydrogenase Kinase 4 (PDK4) using HepaRG (AID 2283525)
Procedure, shortened: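 HepaRG (human liver line), 48 h chemical exposure, 8-pt half-log CRC top 100 uM, 0.5% DMSO vehicle, duplicates. Readout: TaqMan qRT-PCR of PDK4 mRNA, housekeeping-normalized; gain/loss fit relative to DMSO baseline.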

[9] = read-out: NAD(P)H dehydrogenase [quinone] 1 (NQO1), NQO1 (gene 1728); experiment: LTEA_HepaRG_NQO1: Life Technologies and Expression Analysis (LTEA) Assay for NAD(P)H dehydrogenase [quinone] 1 (NQO1) using HepaRG (AID 2283526)
Procedure, shortened: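 qRT-PCR read-out (Fluidigm TaqMan), normalized to three housekeeping genes, after 48 h chemical exposure of HepaRG cells. Concentrations: eight points, top 100 uM, half-log steps, 0.5% DMSO vehicle. Gain or loss of signal fitted relative to DMSO.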

[10] = read-out: Nuclear factor erythroid 2-related factor 2 (Homo sapiens) (UniProt Q16236); experiment: LTEA_HepaRG_NFE2L2: Life Technologies and Expression Analysis (LTEA) Assay for Nuclear factor erythroid 2-related factor 2 (NFE2L2) Transcription Factor using HepaRG (AID 2283527);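 also: TaqMan qRT-PCR transcript level normalised to ACTB GAPDH and POLR2A housekeeping genes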
Procedure, shortened: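 HepaRG, 48 h dosing, 8-pt half-log series from 100 uM in 0.5% DMSO, duplicates. Read-out: NFE2L2 mRNA by qRT-PCR (ACTB/GAPDH/POLR2A normalization). Bidirectional curve fit vs DMSO baseline.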

[11] = read-out: succinate dehydrogenase complex iron sulfur subunit B (SDHB), SDHB (gene 6390); experiment: LTEA_HepaRG_SDHB: Life Technologies and Expression Analysis (LTEA) Assay for succinate dehydrogenase complex iron sulfur subunit B (SDHB) using HepaRG (AID 2283528)
Procedure, shortened: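 HepaRG cells (~100,000/well, plated 48 h) exposed in duplicate for 48 h in serum-free induction medium to 8-point half-log series from 100 uM in 0.5% DMSO; mRNA by qRT-PCR normalised to ACTB, GAPDH, POLR2A; bidirectional fit versus DMSO.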

[12] = read-out: Signal transducer and activator of transcription 3 (Homo sapiens) (UniProt P40763); experiment: LTEA_HepaRG_STAT3: Life Technologies and Expression Analysis (LTEA) Assay for Signal transducer and activator of transcription (STAT3) using HepaRG (AID 2283529)
Procedure, shortened: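 HepaRG, 48 h exposure, 8-pt half-log series (top 100 uM), 0.5% DMSO vehicle, duplicates. Readout: STAT3 transcript by Fluidigm qRT-PCR, housekeeping-normalized; bidirectional fit vs DMSO baseline.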

[13] = read-out: solute carrier (SLCO1B1), SLCO1B1 (gene 10599); experiment: LTEA_HepaRG_SLCO1B1: Life Technologies and Expression Analysis (LTEA) Assay for solute carrier (SLCO1B1) using HepaRG (AID 2283530)
Procedure, shortened: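 Human HepaRG cultures treated for 48 h with an eight-concentration half-log series topping at 100 uM; SLCO1B1 measured by qRT-PCR and fitted bidirectionally relative to DMSO.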

[14] = read-out: sulfotransferase 2A1 (SULT2A1), SULT2A1 (gene 6822); experiment: LTEA_HepaRG_SULT2A1: Life Technologies and Expression Analysis (LTEA) Assay for sulfotransferase 2A1 (SULT2A1) using HepaRG (AID 2283531)
Procedure, shortened: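 Gene-expression endpoint in a human liver cell line: SULT2A1 mRNA change after 48 h chemical treatment, curves fitted in both directions relative to 0.5% DMSO vehicle. Concentrations spanned eight half-log steps from 100 uM.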

[15] = read-out: Transforming Growth Factor (TGFA), TGFA (gene 7039); experiment: LTEA_HepaRG_TGFA: Life Technologies and Expression Analysis (LTEA) Assay for Transforming Growth Factor (TGFA) using HepaRG (AID 2283532)
Procedure, shortened: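 qRT-PCR read-out of TGFA transcript, normalized to three housekeeping genes, fitted bidirectionally against 0.5% DMSO baseline. Human HepaRG cultures received chemicals for 48 h at eight half-log concentrations, top 100 uM.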

[16] = read-out: Transforming Growth Factor (TGFB1), TGFB1 (gene 7040); experiment: LTEA_HepaRG_TGFB1: Life Technologies and Expression Analysis (LTEA) Assay for Transforming Growth Factor (TGFB1) Transporter using HepaRG (AID 2283533)
Procedure, shortened: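 Eight-point concentration-response (max 100 uM, half-log) in HepaRG under serum-free induction conditions, 48 h. TGFB1 mRNA by qRT-PCR, housekeeping-normalized.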

TIMP1, TIMP1 (gene 7076) = experiment: LTEA_HepaRG_TIMP1: Life Technologies and Expression Analysis (LTEA) Assay for TIMP1 using HepaRG (AID 2283534)
Procedure, shortened: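 TIMP1 induction or repression in HepaRG cells after 48 h chemical exposure (eight concentrations, highest 100 uM), assessed by normalized qRT-PCR with bidirectional fitting to DMSO controls.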

[17] = read-out: Tumor necrosis factor receptor 1 (TNFRSF1A), TNFRSF1A (gene 7132); experiment: LTEA_HepaRG_TNFRSF1A: Life Technologies and Expression Analysis (LTEA) Assay for Tumor necrosis factor receptor 1 (TNFRSF1A) using HepaRG (AID 2283535)
Procedure, shortened: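 Assay uses 48 h chemical treatment of differentiated HepaRG monolayers, tested in duplicate at eight concentrations from 100 uM downward in 0.5% DMSO. mRNA is normalized to ACTB, GAPDH and POLR2A, with induction or suppression fitted relative to vehicle.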

[18] = read-out: Thyroid Hormone Responsive (THRSP), THRSP (gene 7069); experiment: LTEA_HepaRG_THRSP: Life Technologies and Expression Analysis (LTEA) Assay for Thyroid Hormone Responsive (THRSP) using HepaRG (AID 2283536)
Procedure, shortened: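 qRT-PCR read-out (Fluidigm TaqMan), housekeeping-normalized (ACTB/GAPDH/POLR2A). HepaRG, 48 h chemical exposure, 8-pt half-log series from 100 uM in 0.5% DMSO, duplicates. Bidirectional curve fit vs 0.5% DMSO baseline.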

Measured: AC50

Chain of Nuclear factor NF-kappa-B p105 subunit (Homo sapiens) (P19838 whole entry, looked up): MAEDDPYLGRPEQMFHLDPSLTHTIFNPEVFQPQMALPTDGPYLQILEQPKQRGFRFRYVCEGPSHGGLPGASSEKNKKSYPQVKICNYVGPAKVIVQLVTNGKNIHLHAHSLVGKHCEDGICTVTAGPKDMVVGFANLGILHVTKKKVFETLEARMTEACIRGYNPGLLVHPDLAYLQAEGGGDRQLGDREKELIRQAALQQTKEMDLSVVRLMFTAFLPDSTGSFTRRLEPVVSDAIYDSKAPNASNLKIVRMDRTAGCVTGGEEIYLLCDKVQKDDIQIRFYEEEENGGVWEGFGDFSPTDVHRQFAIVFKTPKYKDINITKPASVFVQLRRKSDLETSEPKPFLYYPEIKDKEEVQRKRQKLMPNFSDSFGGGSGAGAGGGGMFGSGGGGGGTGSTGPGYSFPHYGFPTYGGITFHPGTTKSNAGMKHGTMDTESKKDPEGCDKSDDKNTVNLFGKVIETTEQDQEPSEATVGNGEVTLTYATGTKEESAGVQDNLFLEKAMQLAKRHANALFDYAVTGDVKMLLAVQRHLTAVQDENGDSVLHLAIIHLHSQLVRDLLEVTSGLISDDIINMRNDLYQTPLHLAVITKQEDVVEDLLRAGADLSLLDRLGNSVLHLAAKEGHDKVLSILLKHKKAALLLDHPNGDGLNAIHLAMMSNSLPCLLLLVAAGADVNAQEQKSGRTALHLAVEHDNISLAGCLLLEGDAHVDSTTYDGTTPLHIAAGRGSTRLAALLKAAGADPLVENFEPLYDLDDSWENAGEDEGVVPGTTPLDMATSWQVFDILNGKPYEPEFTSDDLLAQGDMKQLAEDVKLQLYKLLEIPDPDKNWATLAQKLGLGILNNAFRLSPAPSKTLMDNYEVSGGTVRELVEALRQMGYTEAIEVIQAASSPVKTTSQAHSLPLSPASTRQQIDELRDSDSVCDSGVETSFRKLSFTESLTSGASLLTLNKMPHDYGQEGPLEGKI
Chain of Signal transducer and activator of transcription 3 (Homo sapiens) (P40763 whole entry, looked up): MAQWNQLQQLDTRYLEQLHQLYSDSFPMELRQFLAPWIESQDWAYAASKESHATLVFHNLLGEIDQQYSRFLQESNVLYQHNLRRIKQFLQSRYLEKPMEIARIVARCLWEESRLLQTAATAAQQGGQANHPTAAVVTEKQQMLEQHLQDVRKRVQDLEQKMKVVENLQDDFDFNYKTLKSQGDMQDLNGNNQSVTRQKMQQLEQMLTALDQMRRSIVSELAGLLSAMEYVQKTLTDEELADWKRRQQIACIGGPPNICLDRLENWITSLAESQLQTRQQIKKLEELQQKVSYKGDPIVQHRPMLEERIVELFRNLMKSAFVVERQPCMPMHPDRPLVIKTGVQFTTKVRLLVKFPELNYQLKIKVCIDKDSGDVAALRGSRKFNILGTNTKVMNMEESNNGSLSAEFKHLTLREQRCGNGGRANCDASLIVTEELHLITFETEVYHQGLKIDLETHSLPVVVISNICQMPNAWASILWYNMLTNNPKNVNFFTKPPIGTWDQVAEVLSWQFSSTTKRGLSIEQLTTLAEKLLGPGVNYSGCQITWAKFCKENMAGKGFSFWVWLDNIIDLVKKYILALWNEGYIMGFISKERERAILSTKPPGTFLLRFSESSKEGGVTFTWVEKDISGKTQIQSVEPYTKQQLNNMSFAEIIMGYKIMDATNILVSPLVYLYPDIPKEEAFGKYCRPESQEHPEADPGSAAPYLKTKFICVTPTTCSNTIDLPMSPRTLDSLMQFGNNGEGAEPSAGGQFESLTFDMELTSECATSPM
Chain of Nuclear factor erythroid 2-related factor 2 (Homo sapiens) (Q16236 whole entry, looked up): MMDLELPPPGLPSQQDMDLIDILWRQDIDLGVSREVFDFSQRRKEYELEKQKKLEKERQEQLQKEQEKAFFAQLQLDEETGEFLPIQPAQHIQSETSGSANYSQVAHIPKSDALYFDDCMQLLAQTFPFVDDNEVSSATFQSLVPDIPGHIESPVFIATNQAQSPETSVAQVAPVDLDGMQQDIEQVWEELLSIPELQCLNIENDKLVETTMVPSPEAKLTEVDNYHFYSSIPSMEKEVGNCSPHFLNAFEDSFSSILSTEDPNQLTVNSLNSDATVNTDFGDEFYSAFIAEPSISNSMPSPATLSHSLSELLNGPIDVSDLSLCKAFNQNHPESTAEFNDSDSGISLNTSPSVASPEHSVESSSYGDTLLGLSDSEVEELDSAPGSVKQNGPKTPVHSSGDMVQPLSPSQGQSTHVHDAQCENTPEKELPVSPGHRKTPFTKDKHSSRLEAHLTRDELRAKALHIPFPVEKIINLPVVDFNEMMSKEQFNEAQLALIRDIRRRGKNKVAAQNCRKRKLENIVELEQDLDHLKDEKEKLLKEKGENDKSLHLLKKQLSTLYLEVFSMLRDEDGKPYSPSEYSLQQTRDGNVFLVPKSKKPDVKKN

O=c1n(CC2CO2)c(=O)n(CC2CO2)c(=O)n1CC1CO1 (stereo unspecified)
inactive: all assays above

C1=CCCC=CCCC=CCC1
not listed: [17]
inactive: all other assays above

NC(=O)NO
inactive: all assays above

COC(=O)c1c(Cl)c(Cl)c(C(=O)OC)c(Cl)c1Cl
inactive: all assays above

CC(C)CCCCCCCOC(=O)CCCCC(=O)OCCCCCCCC(C)C
inactive: all assays above

CCOc1cccc(-n2cc(C(=O)N3CCN(c4cc(C(=O)O)c5ccccc5c4)CC3)nc2-c2ccc(C)cc2)c1
inactive: [1] | MYC, MYC (gene 4609) | [2] | [4] | [10] | TIMP1, TIMP1 (gene 7076)
active: [3] 33.2 µM | [6] 79.2 µM | [7] 29.9 µM | [8] 89.3 µM | [9] 78.4 µM | [11] 82.3 µM | [12] 50 µM | [13] 37.4 µM | [14] 35.7 µM | [15] 88.7 µM | [16] 83.7 µM | [17] 80.3 µM | [18] 26.3 µM

Nc1nc2ncc(CNc3ccc(C(=O)N[C@@H](CCC(=O)O)C(=O)O)cc3)nc2c(=O)[nH]1
not listed: [5]
inactive: all other assays above

CC(C)(O)c1coc(S(=O)(=O)NC(=O)Nc2c3c(cc4c2CCC4)CCC3)c1
active: [3] 50 µM
not listed: [5]
inactive: all other assays above

CC[C@H]1OC(=O)[C@H](C)[C@@H](O[C@H]2C[C@@](C)(OC)[C@@H](O)[C@H](C)O2)[C@H](C)[C@@H](O[C@@H]2O[C@H](C)C[C@H](N(C)C)[C@H]2O)[C@](C)(O)C[C@@H](C)C(=O)[C@H](C)[C@@H](O)[C@]1(C)O
not listed: [5]
inactive: all other assays above

COCCOCCOCCOC
not listed: [5]
inactive: all other assays above

CCOCCOCCOCCO
not listed: [5]
inactive: all other assays above

CCCCCCCCCCCCc1ccccc1
not listed: [5]
inactive: all other assays above

O=C1CCCCCN1
not listed: [5]
inactive: all other assays above
